Experimental data: PMC4336329 (PLoS ONE, 2015)
Among all 310,000 compounds or so, about 14,000 (4.5%) showed an effect of 50% or more. Effects have a minus sign here. This is one part of a sample in which strong results are shown more often than they occur.

These compounds were tested against human ether-à-go-go-related gene (hERG) potassium channel (human, UniProt Q12809) (assay: primary screen, population patch clamp on CHO cells stably expressing hERG; higher = less effect of the substance).
Sequence of human ether-à-go-go-related gene (hERG) potassium channel (Q12809 whole entry, looked up): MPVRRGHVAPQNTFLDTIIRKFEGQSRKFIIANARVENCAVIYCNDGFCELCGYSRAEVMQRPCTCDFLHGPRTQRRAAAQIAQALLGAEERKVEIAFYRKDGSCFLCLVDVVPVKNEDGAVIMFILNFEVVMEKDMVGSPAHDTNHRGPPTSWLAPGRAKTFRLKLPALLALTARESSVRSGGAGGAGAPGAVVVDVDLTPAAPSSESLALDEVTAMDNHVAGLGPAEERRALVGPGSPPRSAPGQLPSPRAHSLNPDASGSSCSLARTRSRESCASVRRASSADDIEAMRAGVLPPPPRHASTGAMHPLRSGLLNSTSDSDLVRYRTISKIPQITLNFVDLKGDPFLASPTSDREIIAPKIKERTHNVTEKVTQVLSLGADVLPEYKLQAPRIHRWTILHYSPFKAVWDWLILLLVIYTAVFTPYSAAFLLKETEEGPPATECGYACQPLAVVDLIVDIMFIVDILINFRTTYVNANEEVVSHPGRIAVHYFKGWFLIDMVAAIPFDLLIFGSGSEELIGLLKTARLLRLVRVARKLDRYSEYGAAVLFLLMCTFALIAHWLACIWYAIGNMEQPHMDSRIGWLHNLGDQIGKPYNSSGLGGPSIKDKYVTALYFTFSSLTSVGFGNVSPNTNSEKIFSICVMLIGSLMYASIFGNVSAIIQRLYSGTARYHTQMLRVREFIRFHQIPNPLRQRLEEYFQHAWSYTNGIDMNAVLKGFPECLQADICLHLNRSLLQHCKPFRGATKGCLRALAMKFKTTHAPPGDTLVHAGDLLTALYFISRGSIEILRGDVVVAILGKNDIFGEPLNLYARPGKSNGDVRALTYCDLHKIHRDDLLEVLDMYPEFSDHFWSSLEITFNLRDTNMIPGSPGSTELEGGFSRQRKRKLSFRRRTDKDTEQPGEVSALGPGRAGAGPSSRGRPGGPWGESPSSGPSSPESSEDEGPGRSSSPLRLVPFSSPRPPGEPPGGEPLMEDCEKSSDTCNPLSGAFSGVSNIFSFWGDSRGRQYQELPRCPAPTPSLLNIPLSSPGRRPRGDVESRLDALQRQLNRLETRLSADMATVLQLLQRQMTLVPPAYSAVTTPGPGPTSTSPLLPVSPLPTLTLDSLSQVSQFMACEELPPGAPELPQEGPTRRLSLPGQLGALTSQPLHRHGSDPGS
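Further: peak tail current of the secondary pulse compared with the same well before compound.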

SMILES	hERG current change (%, negative = inhibition) at 10uM [%]
CCN(C(=O)COC(=O)c1ccc2ccccc2c1)c1c(N)n(Cc2ccccc2)c(=O)[nH]c1=O	14.1
COc1ccc(OCC(=O)Nc2cccc(S(=O)(=O)N(C)c3ccccc3)c2)c([N+](=O)[O-])c1	-6.21
C#Cc1ccc([C@H]2C=C(C(=O)N3CCN(Cc4ccc5c(c4)OCO5)CC3)O[C@@H](OCc3ccc(CO)cc3)C2)cc1	-7.23
CCOc1ccc(NC(=O)C2CCN(C(=O)C3CC(=O)N(c4ccc(C)cc4)C3)CC2)cc1 (stereo not drawn)	-22.1
CCN(CC)C1CCN(C(=O)c2ccc(OC3CCN(CCc4ccccc4)CC3)cc2)C1 (stereo not drawn)	2.06
COc1ccc(CCNC(=O)c2cc3ccccn3n2)c(OC)c1OC	-3.41
CCN1CCCC1CNc1ncnc2c1[nH]c1ccc(F)cc12 (stereo not drawn)	-76.6
COc1ccc(C2Oc3ccccc3C3=C2C(c2cccs2)n2ncnc2N3)cc1 (stereo not drawn)	-52.1
Cc1cc(O)cc(C)c1Cl	-2.78
COc1ccccc1N1CCN(CCN(C(=O)C2CCCCC2)c2ccccn2)CC1.O=C(O)/C=C\C(=O)O	-27.4
Cc1cc(OCC#N)nc(N)n1	3.69
Cn1c(SCC(=O)NCc2ccco2)nnc1-c1cccs1	3.45
N#Cc1ccsc1NC(=O)COC(=O)c1cc(Br)ccc1O	-22.2
CCC(C)NC(=S)N(CCc1ccccc1)Cc1cc2cc(OC)c(OC)cc2[nH]c1=O (stereo not drawn)	-32.4
CC(=O)N1CCC2(CC1)CC(=O)c1cc(OCC(=O)N3CCC4(CC3)OCCO4)ccc1O2	18.5
CC1(C)[C@H]2CC=C(CN3CCC(N4CCC(C(=O)N5CCCC5)CC4)CC3)[C@@H]1C2	-25.1
O=C(CN1CCN(Cc2ccccc2)CC1)NCc1ccc(Cl)cc1	-61.1
Cc1cccc(C(=O)NCC(=O)NC(C)c2ccc(-n3ccnc3)cc2)c1 (stereo not drawn)	-68.5
COc1ccc(CCNCc2ccc(OCc3ccc(Cl)nc3)c(OC)c2)cc1OC.Cl	-63.3
CN1CCN(C(=S)c2ccc(Cl)cc2)CC1	3.39
Clc1ccc(C2CC(c3ccccc3)Nc3ncnn32)cc1 (stereo not drawn)	-64.4
CC(C)C(=O)NNC(=O)CSc1ncnc2c1cnn2-c1ccccc1Cl	9.5
COC(=O)C[C@](O)(CCCC(C)(C)O)C(=O)O[C@@H]1C(OC)=C[C@]23CCCN2CCc2cc4c(cc2[C@H]13)OCO4	10.4
Cc1cc(C)c(C(=O)N2CCCC(Nc3ccc(F)cc3)C2)o1 (stereo not drawn)	9.39

SMILES	hERG current change (%, negative = inhibition) at 10uM [%]
Cc1cc(C)n(-c2nc(Nc3ccccc3)nc(-n3nc(C)cc3C)n2)n1	15.6
O=C(c1cc(C2CC2)nn1-c1ccccc1)N1CCN(Cc2ccc(Cl)cc2)CC1	-32.1
Cc1c(N(C)C(=O)C23CC4CC(CC(C4)C2)C3)c(=O)n(-c2ccccc2)n1C	-1.09
COc1ccc(-c2cn3c(C)c(C(=O)N4CCN(c5ccccc5F)CC4)sc3n2)cc1	-29.8
COc1ccc2c(c1)[C@@H]1[C@H](CO2)[C@H](c2ccccc2)[C@]2(C)C(=O)NCC(=O)N12	4.48
Cc1ccc(N2C(=O)NC(=O)C(CCc3ccccn3)(Cc3ccc(F)cc3)C2=O)cc1 (stereo not drawn)	12.9
Cc1cccc(NC(=O)COc2ccccc2C(=O)NC(C)c2ccccc2)c1 (stereo not drawn)	-8.56
COc1ccc(CC(=O)Nc2cc(NC(=O)Cc3ccc(OC)c(OC)c3)cc(C(=O)O)c2)cc1OC	14.3
Cc1ccc(C2CC(=O)NC(SCCC(C)C)=C2C#N)cc1 (stereo not drawn)	-10.6
COc1ccc(NC(=O)c2ccc(NCCCN3CCOCC3)c([N+](=O)[O-])c2)cc1	-3.71
S=c1[nH]nc(CSCc2ccccc2Cl)n1-c1ccccc1	0.868
O=C(CN1CCN(S(=O)(=O)c2ccccc2)CC1)Nc1ccc(Cl)c(Cl)c1	-16
CC(CNC(=O)c1cccs1)c1ccc([N+](=O)[O-])cc1 (stereo not drawn)	4.3
O=C(COc1cccc2c1CCN(Cc1ccccc1F)C2=O)N1CCCCC1	-43.4
COc1ccc(CCNC(=O)CN2C(=O)COc3ccc(S(=O)(=O)N4CCOCC4)cc32)c(OC)c1	-28.1
O=C(c1ccc(Cl)cc1)C1CCCN(Cc2ccc3nonc3c2)C1 (stereo not drawn)	-34.9
C/C(=N/NC(=O)c1ccncc1)c1ccc(NC(=O)c2ccccc2)cc1	7.92
CCOC(=O)C(O)(CCC(O)(C(=O)OCC)C(=O)OCC)C(=O)OCC	5.85
Cc1ccc(SCCNC(=O)c2ccc(CN3CCOCC3)cc2)cc1	-32.6
COc1ccc(C=NCCC2(O)CC(C)N(C)CC2C)cc1 (stereo not drawn)	8.31
CCN(C(=O)COC(=O)c1cccnc1Nc1ccccc1F)C1CCS(=O)(=O)C1 (stereo not drawn)	-9.99
O=C(NC1CCCCC1)c1cc(C2CC2)nn1-c1ccccc1	-51.2
N=c1c2c(ncn1CCN1CCOCC1)Oc1cc(O)ccc1C2c1ccccc1 (stereo not drawn)	-42.9
COc1ccc(CNC(=O)c2cccc(-c3ccc(C)c4ccccc34)n2)cc1	-24

SMILES	hERG current change (%, negative = inhibition) at 10uM [%]
CC(C)CC(c1nnnn1Cc1cccs1)N1CCN(c2nc3ccccc3s2)CC1 (stereo not drawn)	0.473
CCc1ccc2c(CN3CCN(Cc4ccccc4)CC3)cc(=O)oc2c1	-79.7
O=C(Cn1nnc(-c2ccccc2)n1)NNC(=O)c1ccc(Br)cc1	17.6
Cc1cc(=O)n2nc(N3CCC(C(=O)NCCc4ccc(Cl)cc4)CC3)sc2n1	-54.5
Cc1onc(C(=O)N2CCOCC2)c1[N+](=O)[O-]	19.8
O=[N+]([O-])c1ccc(S(=O)(=O)Nc2ccc3c(c2)OCCO3)cc1	3.95
Cc1ccc(NC(=O)c2cc3ccccc3o2)cc1Cl	19.7
CC(NC(=O)C1CCN(S(=O)(=O)N2CCC3(CC2)OCCO3)CC1)c1ccccc1 (stereo not drawn)	20.9
O=C(Nc1ccc(-c2nnc(-c3ccccc3)o2)cc1)C1CCCO1 (stereo not drawn)	-13.3
CCCCC[C@H]1CN(CCCC)C(=O)[C@@H]1CC(=O)NCc1ccc(OC)cc1	-71
CC(=O)Nc1ccc(S(=O)(=O)NNC(=O)c2ccc(S(=O)(=O)N3CCCCC3)cc2)cc1	6.41
O=C1C(=O)N(CCN2CCOCC2)C(c2ccccc2F)/C1=C(\O)c1ccc(S(=O)(=O)N2CCOCC2)cc1 (stereo not drawn)	11.5
CCOC(=O)c1cnc(Nc2ccc(OCC)cc2)nc1C	12.6
O=C(O)c1cc(S(=O)(=O)NCc2ccco2)c(Cl)cc1Cl	14.9
S=C(Nc1ccc(Br)cc1)Nc1ccc2c(c1)OCCO2	20.5
Cc1ccc(C(=O)N/C(=C/c2ccco2)C(=O)NCCCn2ccnc2)cc1	-64.7
O=C(c1ccco1)N1CCN(Cc2cc(=O)c(OCc3ccccc3)co2)CC1	-25.5
COc1ccc(C(=O)N/C(=C/c2cccs2)C(=O)NC(C)(C)C)cc1OC	5.42
Cc1ccccc1NC(=S)N(CCN(C)C)C(C)c1cccnc1 (stereo not drawn)	-50.1
O=C(CCCN1CCC(n2c(=O)[nH]c3ccccc32)CC1)c1ccc(F)cc1	-73
Fc1ccccc1NC(=S)NNc1ncc(C(F)(F)F)cc1Cl	21.2
COC(=O)c1cnc(Oc2ccc(NC(=O)NC(=O)c3c(OC)cccc3OC)cc2)cc1C(F)(F)F	-14.1
CCCCN(CC)CCCNC(=O)c1cc2c(-c3ccc(OC)c(OC)c3)nn(C)c2s1	-7.25
O=C(Nc1cccc(S(=O)(=O)N2CCCCC2)c1)C1CC1	-10.6

SMILES	hERG current change (%, negative = inhibition) at 10uM [%]
O=[N+]([O-])c1ccccc1/C=N\N1CCN(Cc2ccccc2Cl)CC1	9.77
CCCCNC(=O)c1cc([N+](=O)[O-])[nH]n1	19.1
COc1ccc(-n2c(SCC(=O)Nc3nccs3)nc3c(c2=O)SC(C)C3)cc1 (stereo not drawn)	-13.5
COc1ccc(NC(=O)CCN2CCN(c3ccc(F)cc3)CC2)cc1	-33
Cc1ccc(C)c(NC(=O)c2sc(Cl)nc2-c2ccccc2)c1	13.9
O=C(Nc1ccc2c(c1)OCO2)c1cnn2c(C(F)(F)F)cc(-c3ccco3)nc12	2.24
CCCOc1cccc(C(=O)Nc2cc(NC(=O)c3ccco3)ccc2OC)c1	-81.2
CC1(C)CCCC(C)(C)N1CC(O)COCCOc1ccc(Br)cc1.Cl (stereo not drawn)	-67.5
COc1ccc(-c2c(C#N)c(C)nc3c2C(=O)c2ccccc2-3)cc1	-3.8
Cc1ccc(/C=C(/C#N)c2nc(CCN3C(=O)c4ccccc4C3=O)cs2)cc1	21.6
O=C(COC(=O)Cc1cccc(C(F)(F)F)c1)NCC1CCCO1 (stereo not drawn)	1.46
N#CCO/N=C(\c1ccccc1)c1ccncc1	18.1
Cc1ccc(C(=O)Cn2ncsc2=N)cc1	-12.5
Cc1ccc(S(=O)(=O)N(C)C)cc1NC(=O)c1ccc(-n2cncn2)c([N+](=O)[O-])c1	-38.8
Cc1cc(C)c[n+](CC(=O)c2ccc(C)c([N+](=O)[O-])c2)c1.[Br-]	-13.2
O=C(NCc1cccc(C(F)(F)F)c1)C1CCCN(c2ncccn2)C1 (stereo not drawn)	-37.1
O=C(OCC(=O)N1CCN(c2ccccc2)CC1)c1ccc(Cl)cc1[N+](=O)[O-]	-63.6
O.O=C1NC2(O)C(=O)c3ccccc3C2(O)N1 (stereo not drawn)	11
COc1ccc(C2c3ccc4ccccc4c3Oc3ncn(CCCO)c(=N)c32)cc1 (stereo not drawn)	-71.6
COC(=O)c1ccc(OCC(O)CN2CCN(C(=O)c3ccco3)CC2)cc1.O=C(O)C(=O)O (stereo not drawn)	-25.3
Cc1cccc(N(CC(=O)N2CCCC2)S(=O)(=O)c2ccccc2)c1	-34.7
